Here are results for 27 molecules from PubChem BioAssay (NCATS).

Several values for one entry are separate records, joined by “and”; a condition that tells them apart may be missing. Identical values can stand only once. Values without a mark were called inactive. Results filed as inconclusive are left out. Activity calls are given as the source filed them. Unless noted, the call rests on the fitted dose curve.

Assay [1] can be described thus: Validation screen for inhibitors of Lassa infection (AID 463096). Further: potency means the concentration at half of the fitted maximal effect.
The nature of assay [2]: Inducers of the Endoplasmic Reticulum Stress Response (ERSR) in human glioma: Validation (AID 504836; active means well fitted curve in the direction sought with a large enough effect; an effect the other way counts as inactive or inconclusive; further: 0% is about no effect). An outline of the steps:
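Stably transfected U87-MG human glioma cells carrying a GRP78-based luminescent sensor were seeded at 1000 cells/well, pin-dosed with compounds and incubated 16 h. Luciferase reagent was then added, and end-point luminescence was read after 10 min at room temperature.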

Assay [3] in a line: qHTS for Inhibitors of the Functional Ribonucleoprotein Complex (vRNP) of Lassa (LASV) Arenavirus: LASV Primary Screen - GLuc reporter signal (AID 1347082; calls by dose curve; tested in HEK293 reporter line; further: series mostly up to about 57 µM; on the % scale 0 is the no-effect control and ±100 the full control effect; nearly all actives have a fitted effect of over 60% in size). A general note: qHTS replaces the single test concentration by a dilution series.
Assay [4] in a line: qHTS for Inhibitors of the Functional Ribonucleoprotein Complex (vRNP) of Lassa (LASV) Arenavirus: Viability assay - alamar blue signal for LASV Primary Screen (AID 1347083; calls by dose curve; tested in HEK293 reporter line; further: series mostly up to about 57 µM; on the % scale 0 is the no-effect control and ±100 the full control effect; nearly all actives have a fitted effect of over 80% in size).
Assay [5] in a line: qHTS for Inhibitors of the Functional Ribonucleoprotein Complex (vRNP) of Lymphocytic Choriomeningitis Arenaviruses (LCMV): Viability assay - alamar blue signal for LCMV Primary Screen (AID 1347085; calls by dose curve; tested in HEK293 reporter line; further: series mostly up to about 57 µM; on the % scale 0 is the no-effect control and ±100 the full control effect; nearly all actives have a fitted effect of over 80% in size).
Assay [6] deals with Nucleoprotein (Lymphocytic choriomeningitis virus (strain Armstrong)) (UniProt P09992). Briefly: qHTS for Inhibitors of the Functional Ribonucleoprotein Complex (vRNP) of Lymphocytic Choriomeningitis Arenaviruses (LCMV): LCMV Primary Screen - GLuc reporter signal (AID 1347086). Further: series mostly up to about 57 µM; on the % scale 0 is the no-effect control and ±100 the full control effect; nearly all actives have a fitted effect of over 70% in size.
Assay [7] in a line: Cell Viability - BJ (AID 421).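 Further: potency means the concentration at half of the fitted maximal effect; cells exposed to compound for 40 hours at 37 °C before readout.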 Conditions: BJ fibroblast viability, qHTS. The method in brief:
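Normal human BJ foreskin fibroblasts, 1500/well in complete medium, treated 40 hr at 37 °C. Cellular ATP by CellTiter-Glo luminescence; normalized to DMSO and 100 uM tamoxifen, AC50 from Hill fit.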

Assay [8] is described as follows: Cell Viability - Hek293 (AID 427;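 active means compounds whose dose-response curve shows a full or clear partial loss of cell viability, called from curve shape rather than a numeric limit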;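 further: potency means the concentration at half of the fitted maximal effect; cells exposed to compound for 40 hours at 37 °C before reading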). The conditions noted are these: qHTS. An outline of the steps:
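HEK293 cells in complete medium were exposed to compound for 40 hr at 37 °C, then cellular ATP was read by CellTiter-Glo luminescence. Data were normalized to DMSO (basal) and 100 uM tamoxifen (100% inhibition), and AC50 came from Hill fits.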

A short description of assay [9]: Cell Viability - HepG2 (AID 433).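 Further: potency means the concentration at half of the fitted maximal effect; potency for ATP loss meaning cytotoxicity.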 Conditions: qHTS. An outline of the steps:
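In this qHTS format, a 40 h, 37 °C compound incubation of HepG2 cells in complete medium precedes a 20 min CellTiter-Glo step at room temperature. Tamoxifen and doxorubicin serve as positive controls; Hill-equation fits yield AC50.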

The nature of assay [10]: Cell Viability - MRC5 (AID 434).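 Further: potency means the concentration at half of the fitted maximal effect; potency reflects cytotoxicity seen as loss of intracellular ATP.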 Conditions: MRC5 lung fibroblast viability, qHTS. An outline of the steps: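 MRC5 normal human lung fibroblasts (1500/well) were treated with compounds for 40 hr at 37 °C in complete medium, and viable cells were measured as intracellular ATP by CellTiter-Glo luminescence. AC50 came from Hill fits, normalized to DMSO and 100 uM tamoxifen.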

A short description of assay [11]: Cell Viability - SK-N-SH (AID 435).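 Further: potency means the concentration at half of the fitted maximal effect; compound exposure lasted 40 h at 37 °C.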 Conditions: SK-N-SH neuroblastoma cell viability qHTS. The method in brief:
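Human neuroblastoma line, 40 h exposure at 37 °C, ATP quantified via luciferase luminescence; DMSO and 100 uM tamoxifen define 0 and 100% inhibition for AC50 fitting.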

Assay [12] can be described thus: Cell Viability - HUV-EC-C (AID 542; active means well fitted curve in the direction sought with a large enough effect; an effect the other way counts as inactive or inconclusive; further: on the % scale 0 is the no-effect control and ±100 the full control effect; nearly all actives have a fitted effect of over 35% in size). An outline of the steps:
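HUV-EC-C human vascular endothelial cells, 1000/well, exposed to compound for 40 hr at 37 °C in complete medium. Intracellular ATP was read by CellTiter-Glo luminescence. AC50 came from Hill-equation fits of concentration-response data.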

A short description of assay [13]: Cell Viability - Mesenchymal (AID 546; active means well fitted curve in the direction sought with a large enough effect; an effect the other way counts as inactive or inconclusive;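 further: cells exposed to compound for 40 hours before reading; 0% = DMSO only and -100% = 100 µM tamoxifen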). The method in brief:
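Normal human renal glomerulus-derived kidney mesenchymal cells, 1000 per well in complete medium, were treated with compounds for 40 hr at 37 °C. Viability was read as intracellular ATP by CellTiter-Glo luminescence; AC50 values came from Hill-equation fits of qHTS concentration-response data.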

Assay [14] in a line: Cellular Toxicity (caspase-3) HepG2 (AID 654; active means well fitted curve in the direction sought with a large enough effect; an effect the other way counts as inactive or inconclusive;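 further: cells exposed to compound for 16 hours before reading; 0% = DMSO alone and 100% = caspase signal from 100 µM tamoxifen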). The method in brief: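 HepG2 cells (1500/well) were treated 16 h at 37 °C in complete medium, then caspase 3/7 activity was read by Caspase-Glo luminescence. Data were normalized to DMSO and 100 uM tamoxifen; AC50 came from Hill-equation fits of qHTS concentration-response.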
The nature of assay [15]: Cellular Toxicity (caspase-3) HUV-EC-C (AID 656; active means well fitted curve in the direction sought with a large enough effect; an effect the other way counts as inactive or inconclusive;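 further: 0% = DMSO basal and 100% = 100 µM tamoxifen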). An outline of the steps: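 Concentration-dependent caspase 3/7 induction was assessed in HUV-EC-C cells exposed for 16 hours. Data scaled between DMSO and tamoxifen (100 uM) controls.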
Assay [16] can be described thus: Cellular Toxicity (caspase-3) SHSY5Y (AID 657; active means well fitted curve in the direction sought with a large enough effect; an effect the other way counts as inactive or inconclusive;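 further: cells exposed to compound for 16 hours at 37 °C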). The method in brief: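 Readout: caspase-cleaved peptide-aminoluciferin substrate driving luciferase light in SH-SY5Y neuroblastoma cells after 16 h treatment. Response normalized to DMSO and 10 uM staurosporine controls.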
The nature of assay [17]: Cellular Toxicity (caspase-3) BJ (AID 658; active means well fitted curve in the direction sought with a large enough effect; an effect the other way counts as inactive or inconclusive;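 further: 0% = DMSO basal and 100% = 10 µM staurosporine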). An outline of the steps: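 Luminescent aminoluciferin-substrate cleavage reports caspase 3/7 activity in normal human BJ fibroblasts after 16 hr compound exposure at 37 °C. Normalized to DMSO (basal) and 10 uM staurosporine (100%); AC50 from Hill fit of concentration-response.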
Assay [18] in a line: qHTS assay for small molecule agonists of the antioxidant response element (ARE) signaling pathway (AID 651741; active means well fitted activation curve with a large enough effect in the signal ratio; the % refers to the signal ratio; further: potency means the concentration at half of the fitted maximal effect; on activation: % of control where 0% means no effect). An outline of the steps: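 Compounds in DMSO are pinned onto HepG2 ARE-bla cells (2,000/well) that were preincubated 5 h; plates stay 16 h at 37 C, then beta-lactamase activity is detected with LiveBLAzer B/G substrate by fluorescence.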
Assay [19] can be described thus: qHTS assay for small molecule disruptors of the mitochondrial membrane potential - 5 hr assay (AID 651755). Further: nearly all actives have a fitted effect of over 40% in size. Further: potency means the concentration at half of the fitted maximal effect. An outline of the steps: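 HepG2 cells, attached overnight at 37C, were exposed to compound or DMSO for 5 hr at 37C, 5% CO2. Mito-MPS dye was then added for 30 min, and fluorescence read at 490/535 nm (monomers) and 540/590 nm (aggregates).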
In assay [20] the target is Peroxisome proliferator-activated receptor alpha (Homo sapiens) (UniProt Q07869). Briefly: qHTS assay for small molecule agonists of the peroxisome proliferator-activated receptor alpha (PPARalpha) signaling pathway (AID 651778; active means well fitted curve in the direction sought with a large enough effect; an effect the other way counts as inactive or inconclusive; further: % of control where 0% means no effect). The conditions noted are these: PathHunter PPARalpha complementation, chemiluminescence, 6 h; hits give high values. An outline of the steps: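 Cells plated at 2,000/well and held overnight at 37 C, 5% CO2, then compound added by pin tool for 6 hr; after PathHunter detection reagent and 60 min at room temperature, chemiluminescence from enzyme complementation was read.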
Peroxisome proliferator-activated receptor alpha (Homo sapiens), sequence (Q07869 whole entry, looked up): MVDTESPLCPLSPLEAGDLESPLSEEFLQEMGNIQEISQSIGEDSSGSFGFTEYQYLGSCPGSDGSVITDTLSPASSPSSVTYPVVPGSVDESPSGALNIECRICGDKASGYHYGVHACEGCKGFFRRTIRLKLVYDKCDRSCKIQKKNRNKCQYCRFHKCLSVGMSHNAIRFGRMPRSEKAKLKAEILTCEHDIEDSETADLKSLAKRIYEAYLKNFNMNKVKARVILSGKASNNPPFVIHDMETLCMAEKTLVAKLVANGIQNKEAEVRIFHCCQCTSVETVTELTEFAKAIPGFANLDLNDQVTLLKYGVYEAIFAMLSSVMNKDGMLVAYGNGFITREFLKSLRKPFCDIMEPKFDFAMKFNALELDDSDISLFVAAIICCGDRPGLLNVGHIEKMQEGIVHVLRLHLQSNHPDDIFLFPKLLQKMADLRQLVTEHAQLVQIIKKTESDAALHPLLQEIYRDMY

Nucleoprotein (Lymphocytic choriomeningitis virus (strain Armstrong)), sequence (P09992 whole entry, looked up): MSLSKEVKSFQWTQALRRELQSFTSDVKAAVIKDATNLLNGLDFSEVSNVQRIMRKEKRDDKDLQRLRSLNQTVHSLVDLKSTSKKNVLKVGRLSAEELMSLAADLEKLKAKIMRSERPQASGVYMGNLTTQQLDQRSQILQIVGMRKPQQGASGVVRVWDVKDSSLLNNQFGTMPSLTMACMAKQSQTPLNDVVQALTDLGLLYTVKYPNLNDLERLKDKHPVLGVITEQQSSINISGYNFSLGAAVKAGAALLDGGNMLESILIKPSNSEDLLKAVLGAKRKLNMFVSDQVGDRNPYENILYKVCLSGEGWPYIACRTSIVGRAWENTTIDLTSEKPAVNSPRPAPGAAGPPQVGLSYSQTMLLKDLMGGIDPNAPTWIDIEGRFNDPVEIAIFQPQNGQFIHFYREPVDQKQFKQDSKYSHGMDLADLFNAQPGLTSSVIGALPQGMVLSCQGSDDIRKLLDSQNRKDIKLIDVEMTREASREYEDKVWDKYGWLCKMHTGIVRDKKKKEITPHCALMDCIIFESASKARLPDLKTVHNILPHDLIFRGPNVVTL

`NC(N)=N[C@@H](CCC(=O)O)C(=O)O`: the Potency entry in assay [1], in [3], in [4], in [5] and in assay [6] was “inactive” throughout. In addition, the call in [2] was inactive.

Take `O=c1cc(O)cc(/C=C/c2ccc(O)c(O)c2)o1`: the Potency entry in assay [1], in assay [3], in assay [4], in assay [5] and in assay [6] was “inactive” throughout.

Regarding `CCNC(=O)[C@H]1O[C@@H](n2cnc3c(N)nc(NCCc4ccc(CCC(=O)O)cc4)nc32)[C@H](O)[C@H]1O`, the Potency entry in assay [1], in [3], in [4], in assay [5] and in assay [6] was “inactive” throughout.

As to `Cc1ccc(C(=O)O[C@H](C(=O)O)[C@@H](OC(=O)c2ccc(C)cc2)C(=O)O)cc1` (tested in a mixture with another compound), the Potency entry in assay [1], in [3], in [4], in assay [5] and in assay [6] was “inactive” in each case. For the same molecule, the molecule was classed as inactive in [2].

On to `Nc1ncnc2c1ncn2C1CCCO1` (configuration not stated), for which the Potency entry in assay [1], in assay [3], in [4], in assay [5] and in [6] was “inactive” in each case. Also, in [2], the molecule was called inactive.

`CC(=O)C(C)=O`: the Potency entry in assay [1], in [3], in assay [4], in assay [5] and in assay [6] was “inactive” throughout. Besides, the molecule was called inactive in assay [2].

On to `O=C(/C=C/c1ccc(O)c(O)c1)OCCc1ccccc1`, for which the Potency result in assay [1], in assay [3], in assay [4], in assay [5] and in assay [6] was “inactive” in each case.

With `CN1C2CCC1CC(OC(=O)c1c[nH]c3ccccc13)C2` (configuration not stated), the Potency entry in assay [1], in assay [3], in assay [4], in assay [5] and in [6] was “inactive” throughout.

Consider `Cc1cccc(C2CN(C)CCc3c2cc(O)c(O)c3Cl)c1` (configuration not stated), for which the Potency entry in [1], in assay [3], in [4], in [5] and in assay [6] was “inactive” in each case.

As for `CC(=O)/C=C/c1ccccc1`, the Potency in assay [7], in assay [8], in [9], in assay [10] and in assay [11] was > 92 µM each time. The call in assay [12], in assay [13], in [14], in assay [15], in assay [16] and in assay [17] was inactive. The Potency entry in assay [18], in [19], in assay [3], in assay [4], in assay [5] and in assay [6] was “inactive” in each case. Further, the max response in [20] is -5.69%.

Consider `NC1CCN(O)C1=O` (configuration not stated), for which the Potency entry in [1], in assay [3], in [4], in [5] and in assay [6] was “inactive” in each case.

In the case of `O=C(O)/C=C/c1cnc[nH]1`, the Potency result in [1], in [3], in assay [4], in assay [5] and in assay [6] was “inactive” each time.

For `Brc1c(Br)c(Br)c2n[nH]nc2c1Br`, the Potency result in assay [1], in assay [3], in assay [4], in assay [5] and in assay [6] was “inactive” each time. In addition, in assay [2], the molecule was classed as inactive.

As to `C=C(C)[C@H]1CC=C(CO)CC1`, the Potency entry in assay [3], in assay [4], in [5] and in [6] was “inactive” throughout.

As for `COC1=CC(=O)OC(CCc2ccc3c(c2)OCO3)C1` (configuration not stated), the Potency in assay [7], in [8], in assay [9], in assay [10] and in assay [11] was > 92 µM throughout. Further, the molecule was called inactive in [12], in [13], in assay [14], in assay [15], in assay [16] and in assay [17]. Moreover, the Potency result in assay [18], in assay [19], in [3], in assay [4], in assay [5] and in assay [6] was “inactive” throughout. In addition, in assay [20], the max response was -0.116%.

As for `C=CCN1CCc2c(cc(O)c(O)c2Br)[C@@H](c2ccccc2)C1`, the Potency entry in assay [1], in assay [3], in [4], in assay [5] and in assay [6] was “inactive” throughout.

For the molecule `c1ccc(Nc2ccc3ccccc3c2)cc1`, the Potency in assay [7] was > 92 µM; in assay [8] it was > 92 µM; in assay [9], > 92 µM; in assay [10] it was > 92 µM; in [11] it was > 92 µM; in [18], 42.2 µM (active) and 54.5 µM (active). Besides, the Potency in assay [19] was 42.2 µM (active). Also, the result in [12], in assay [13], in assay [14], in [15], in assay [16] and in assay [17] was inactive. Moreover, in assay [20], the max response was 18.5% and 8.75%. For the same molecule, the Potency entry in assay [3], in [4], in [5] and in assay [6] was “inactive” throughout.

`N[C@@H](CCCC(=O)O)C(=O)O`: the Potency result in [1], in assay [3], in assay [4], in assay [5] and in assay [6] was “inactive” in each case.

Turning to `CCOC(=O)c1ccccc1N`, the Potency in [7], in assay [8], in assay [9], in assay [10] and in [11] was > 92 µM in each case. The result in assay [12], in assay [13], in [14], in [15], in assay [16] and in assay [17] was inactive. Also, the Potency result in assay [18], in [19], in assay [3], in assay [4], in assay [5] and in assay [6] was “inactive” each time. Moreover, in assay [20], the max response is -7.33%.

Regarding `CC(C)(C)c1ccc(S(=O)(=O)/C=C/C#N)cc1`, in assay [1], the Potency was 11.2 µM (active). Further, the Potency result in assay [3], in assay [4], in assay [5] and in assay [6] was “inactive” throughout.

Take `Nc1nc2[nH]c(=O)cnc2c(=O)[nH]1`: the Potency result in assay [1], in assay [3], in [4], in [5] and in assay [6] was “inactive” throughout.

Take `NC(C(=O)N[C@@H]1C(=O)N2C(C(=O)O)=C(Cl)CS[C@H]12)c1ccccc1` (some centres not stated): the Potency entry in assay [1], in assay [3], in [4], in [5] and in assay [6] was “inactive” in each case.

`CC1CCN(CC[C@H]2CCCN2S(=O)(=O)c2cccc(O)c2)CC1`: the Potency result in [1], in assay [3], in assay [4], in [5] and in [6] was “inactive” throughout. Also, the molecule was classed as inactive in [2].

In the case of `O=c1oc(Cl)c(Cl)c2ccccc12`, the result in assay [2] was inactive. In addition, the Potency result in [3], in assay [4], in assay [5] and in assay [6] was “inactive” in each case.

In the case of `C=C/C(C)=C/[C@@]1(C)SC(=O)C(C)=C1O`, the Potency entry in assay [1], in assay [3], in [4], in [5] and in [6] was “inactive” each time.

On to `NCC(O)c1ccc(O)c(O)c1` (configuration not stated), for which the Potency entry in assay [1], in assay [3], in [4], in assay [5] and in assay [6] was “inactive” in each case.

In the case of `CCCCCCCCCCCCCCCCCC(=O)OC(CC(=O)O)C[N+](C)(C)C` (configuration not stated), the Potency result in [1], in [3], in assay [4], in [5] and in assay [6] was “inactive” in each case.
